Results: PubChem BioAssay (NCATS)
Values joined by “and” are separate entries in the source; they are usually repeats but may differ in a detail not shown here. Equal values may be shown once. Records with an inconclusive call do not appear. More than one record can exist for a structure, and the calls need not agree. Active and inactive are the calls of the source. Calls follow the shape of the dose curve; as a rule, active = well fitted curve in the direction sought with a large enough effect; inconclusive = small, poorly fitted or top-dose-only effect, or another doubt; inactive = no such curve, though single readings can be large; an effect the other way counts as inactive or inconclusive.

Columns and labels:
[1] = target: Glutathione peroxidase 1 (Homo sapiens) (UniProt P07203); assay: Primary qHTS Assay for Inhibitors of Recombinant Selenoprotein Glutathione Peroxidase 1 (GPX1) (AID 1845191); also: nearly all actives have a fitted effect of over 65% in size
Procedure, shortened: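 Recombinant GPX1 (10 nM final) was preincubated with compound for 30 min at room temperature, then reacted with 1 mM GSH, 0.5 mM CHP, 0.5 mM NADPH and 100 nM glutathione reductase; NADPH fluorescence (340/450 nm) was read at 0 and 15 min.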

[2] = target: Phospholipid hydroperoxide glutathione peroxidase GPX4 (Homo sapiens) (UniProt P36969); assay: Primary qHTS Assay for Inhibitors of Recombinant Selenoprotein Glutathione Peroxidase 4 (GPX4) (AID 1845192); also: nearly all actives have a fitted effect of over 65% in size; also: potency is read from the fitted curve at half-maximal effect
Procedure, shortened: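 GR-coupled readout: 100 nM GR, 1 mM GSH, 0.5 mM NADPH; NADPH fluorescence (ex 340/em 450 nm) read at t=0 and after 15 min RT. GPX4 200 nM, preincubated 30 min with compound; substrate 0.5 mM CHP.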

[3] = Primary fluorescence-based thiol-reactive (MSTI) qHTS assay for identification of artifact compounds. (AID 1845221); also: nearly all actives have a fitted effect of over 65% in size; also: potency is read from the fitted curve at half-maximal effect
Procedure, shortened: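 Probe: MSTI 4 uM, PBS pH 7.4, 2% DMSO. Incubation 1 h, RT, light-protected. Readout fluorescence 525/598 nm.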

[4] = test system: Nanoluciferase (engineered Oplophorus gracilirostris luciferase); assay: Primary Nanoluciferase (NLuc) qHTS assay for identification of artifact compounds. (AID 1845222); also: series mostly up to about 54 µM
Procedure, shortened: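 Luminescence read-out of secreted NLuc in S16 cell conditioned medium (1:55); compounds tested with 15 min RT preincubation, then Nano-Glo substrate 1:100, 5 min. % inhibition vs no-enzyme and DMSO controls, 4-parameter Hill fit.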

[5] = Primary redox qHTS assay for identification of artifact compounds. (AID 1845223); also: potency is read from the fitted curve at half-maximal effect
Procedure, shortened: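 Amplex Red (25 uM) and HRP (250 mU/mL) in HBSS, with compounds for 15 min, then 250 uM DTT for 30 min, room temperature, dark. Fluorescence 525/598 nm read; normalized to DMSO and 10 uM DA3003; Hill fit.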

[6] = target: Luciferin 4-monooxygenase (Photinus pyralis) (UniProt P08659); assay: Primary firefly luciferase (FLuc) qHTS assay for identification of artifact compounds. (AID 1845220); also: nearly all actives have a fitted effect of over 60% in size
Procedure, shortened: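 qHTS, 15 min compound preincubation with substrate (10 uM luciferin, 10 uM ATP) at RT, then 10 nM FLuc; 5 min; luminescence; % inhibition vs no-enzyme/DMSO controls, 4-parameter Hill fit.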

Measured: Potency

Chain of Phospholipid hydroperoxide glutathione peroxidase GPX4 (Homo sapiens) (P36969 whole entry, looked up): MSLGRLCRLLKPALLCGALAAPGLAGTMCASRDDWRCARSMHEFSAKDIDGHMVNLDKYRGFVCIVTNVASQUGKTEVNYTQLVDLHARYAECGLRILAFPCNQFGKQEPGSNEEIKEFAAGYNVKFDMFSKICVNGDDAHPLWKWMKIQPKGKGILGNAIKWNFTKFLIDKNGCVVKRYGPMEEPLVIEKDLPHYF
Chain of Glutathione peroxidase 1 (Homo sapiens) (P07203 whole entry, looked up): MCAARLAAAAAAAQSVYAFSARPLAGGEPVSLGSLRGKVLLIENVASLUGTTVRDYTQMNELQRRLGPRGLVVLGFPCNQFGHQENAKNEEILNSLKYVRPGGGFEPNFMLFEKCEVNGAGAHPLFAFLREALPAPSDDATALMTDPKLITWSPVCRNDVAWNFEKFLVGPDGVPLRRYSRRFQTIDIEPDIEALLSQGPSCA

C=C1C(=O)O[C@@H]2/C=C(\CO)CC/C=C(/C=O)C[C@H](O)[C@@H]12
active: [3] 11.9 µM
inactive: [1] | [2] | [4] | [5]

COC1CCN(c2cccc(-c3cc(NC(C)=O)nc(-n4nc(C)cc4C)n3)n2)CC1
inactive: [1] | [2] | [3] | [4] | [5]

COc1ccccc1S(=O)(=O)Nc1ccc2c(c1)CN(C)C(=O)N2
inactive: [1] | [2] | [3] | [4] | [5]

O=C(Nc1ccc(Cl)cc1)Nc1cccc(-c2cccc(N3CCCC3)n2)c1
inactive: [1] | [2] | [3] | [4] | [5]

FC(F)(F)c1ccccc1-c1cc(C(F)(F)F)c2nc(C3=NOC4(CCCCC4)C3)[nH]c2c1
inactive: [1] | [2] | [3] | [4] | [5]

O=C(NCCCc1ccccc1)C1CCC(CNS(=O)(=O)c2cccc3nsnc23)CC1 (configuration not stated)
inactive: [1] | [2] | [3] | [4] | [5]

COc1cc(Br)c(S(=O)(=O)Nc2ccc(Cl)c(O[C@@H]3CCN(C)C3)c2)cc1OC
inactive: [1] | [2] | [3] | [4]

CC(C)S(=O)(=O)NC[C@@H]1CC(c2ccc(N3CCCC3)c(F)c2)=NO1
inactive: [1] | [2] | [4] | [5]

CC(O)(C(=O)C1CC1(CO)COC1OC(CO)C(O)C(O)C1O)C1C(O)CC2C3CC=C4CC(O)CC(O)C4(C)C3C(O)CC21C (configuration not stated)
inactive: [1] | [2] | [3] | [4] | [5]

CN(C)Cc1ccc(-c2cnn3c(-c4cccc(NC(=O)c5cccc(C(F)(F)F)c5)c4)ccnc23)cc1
inactive: [1] | [2] | [3] | [4] | [5]

COc1cc(N2CCC(N3CCN(C)CC3)CC2)ccc1Nc1ncc(Cl)c(Nc2ccccc2P(C)(C)=O)n1
inactive: [1] | [2] | [4]

Clc1cccc(COc2cncc(N3CCNCC3)n2)c1
inactive: [1] | [6] | [3] | [4] | [5]

C=C(C)C1CCC2(C(=O)O)CCC3(C)C(CCC4C5(C)C(C=O)C(O)C(C)(C)C5CCC43C)C12 (configuration not stated)
inactive: [1] | [2] | [3] | [4] | [5]

CN1CC2CN(c3ccc4oc5ccccc5c(=O)c4c3)CC2C1 (configuration not stated)
inactive: [1] | [2] | [4] | [5]

CC(=O)OC1CCC2(C)C(CCC3(C)C2CC=C2C4C(C)C(C)CCC4(C)CCC23C)C1(C)C(=O)O (configuration not stated)
inactive: [1] | [2] | [3] | [4] | [5]

COc1ccccc1C(=O)Nc1cccc(NC(=O)c2cccc(C)c2)c1
inactive: [1] | [2] | [3] | [4] | [5]

CCc1c(Cl)c(O)c(Cl)c(O)c1C(=O)O[C@H]1[C@H](O)[C@H](OC)[C@H](OC/C2=C\C=C\C[C@H](O)/C(C)=C\[C@H](CC)[C@@H](O[C@@H]3OC(C)(C)[C@@H](OC(=O)C(C)C)[C@H](O)[C@@H]3O)/C(C)=C/C(C)=C/C[C@@H]([C@@H](C)O)OC2=O)O[C@@H]1C
inactive and 5.01 µM (active): [2]
inactive: [1] | [4]

CC#C[C@@H](CC(=O)O)c1ccc(OCc2cccc(-c3ccc(C(F)(F)F)cc3)c2)cc1
inactive: [1] | [4] | [5]
active: [2] 5.7 µM

C=C1C(=O)O[C@H]2CC(=C)[C@H]3CC[C@@](C)(O)[C@@H]3CC12 (some centres not stated)
active: [3] 5.32 µM
inactive: [1] | [2] | [4] | [5]

CC1=C(C(=O)OC2CCCCC2)C(c2ccc([N+](=O)[O-])cc2)C2=C(CC(C)(C)CC2=O)N1 (configuration not stated)
active: [5] 2.12 µM
inactive: [1] | [2] | [3]

CC(C)S(=O)(=O)c1ccc2nccc(Nc3ccc4scnc4c3)c2c1
inactive: [1] | [6] | [3] | [4] | [5]

CC(C)=CCc1cc2c(cc1O)OC[C@H]1c3ccc(O)cc3O[C@@H]21
inactive: [1] | [2] | [4] | [5]

CCc1ccc(-c2nc(CSCC(=O)NCCc3ccccc3)c(C)o2)cc1
inactive: [1] | [2] | [4] | [5]

Cc1ccc(O)cc1Nc1ccnc(Nc2cccc(C(N)=O)c2)n1
inactive: [1] | [2] | [3] | [4] | [5]

COc1ccc2c(NC(=O)Nc3cccc(C(F)(F)F)n3)ccnc2c1
inactive: [1] | [2] | [3] | [4] | [5]

CC1(C)CCC(C)(C)c2cc(C#Cc3ccc(C(=O)O)cc3)ccc21
inactive: [1] | [2] | [3] | [4] | [5]

CCOC(=O)c1csc(Nc2ccc(Cl)cc2)n1
inactive: [1] | [2] | [3] | [4] | [5]

O=C(O)c1cccc(-c2ccc(-c3cn(C(=O)N4CCCCC4Cc4ccccc4)nn3)cc2)c1 (configuration not stated)
inactive: [1] | [2] | [3] | [4] | [5]

Nc1nc2c(cnn2CCCc2ccc(O)cc2)c2nc(-c3ccco3)nn12
inactive: [1] | [2] | [3] | [4] | [5]

Cc1ccc(-c2ncc[nH]2)cc1NC(=O)c1ccc(OCc2ccccn2)cc1
inactive: [1] | [2] | [3] | [4] | [5]

Cc1cn(CCN2CCN(c3ccccc3-c3cc(C#N)cc(C(=O)NCCCN4CCCC4)c3)CC2)c2ccccc12
inactive: [1] | [2] | [3] | [4] | [5]

CCOc1cc(C(C)(C)C)ccc1C1=NC(C)(c2ccc(Cl)cc2)C(C)(c2ccc(Cl)cc2)N1C(=O)N1CCN(CCCS(C)(=O)=O)CC1 (configuration not stated)
inactive: [1] | [2] | [3] | [4] | [5]

C=C1/C(=C/C=C2\CCC[C@]3(C)[C@@H]([C@@H](C)OCCC(O)(CC)CC)CC[C@@H]23)C[C@@H](O)C[C@@H]1O
inactive: [1] | [6] | [3] | [4]

O=C(Nc1ccccc1C(=O)Nc1ccc(CCO)cc1)c1ccc([N+](=O)[O-])cc1
inactive: [1] | [2] | [4] | [5]
